Experimental findings from PubChem BioAssay (NCATS) are described below.

Each structure is given as a SMILES string. Results filed as inconclusive are left out. A call without a number means that no potency is given here. Calls of active or inactive are those of the source. The call rests on the fitted dose curve; in most records, active means well fitted inhibition curve with a large enough effect; inconclusive means small, poorly fitted or top-dose-only effect; inactive means flat fitted curve, though single readings scatter.

The test system of the assay is CRL-7250. Briefly: qHTS assay to identify novel small-molecules to repurpose for Merkel cell carcinoma treatment (AID 1296009). Further: nearly all actives have a fitted effect of over 60% in size. Particulars: MCC and control cell lines, CellTiter-Glo viability, 72 h; series mostly up to 92 µM. Summed up:
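Cells were incubated with compound for 72 hr at 37 degree celsius before CellTiter-Glo addition. Luminescence was normalized with no-cell wells as full cytotoxicity and DMSO as baseline.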
A general note: qHTS replaces the single test concentration by a dilution series.
On to `CC(C)=C1CC2[C@](C)(CC[C@@H](OC(=O)C3(C)OC3C)[C@@]2(C)O)CC1=O` (stereo partly drawn), for which the Potency result is “inactive”.
Turning to `CCOC(=O)COc1ccc2c(c1)C[C@@H](NC[C@H](O)c1cccc(Cl)c1)CC2`, the Potency entry is “inactive”.
As for `CC1(C)O[C@H]2CC(=O)OC[C@@]23C1=C(O)C(=O)[C@]1(C)C3CC[C@@]2(C)[C@H](c3ccoc3)OC(=O)[C@H]3O[C@]321` (stereo partly drawn), the Potency result is “inactive”.
Turning to `OC[C@H]1O[C@@H](OCc2ccccc2)[C@H](O[C@@H]2OC[C@@H](O)[C@H](O)[C@H]2O)[C@@H](O)[C@@H]1O`, the Potency result was “inactive”.
For `CC(=O)OC1CC(=O)C2(C)C3CC4=C(OC(C)CC4=O)OC3(C)CCC2C1(C)C` (stereo not drawn), the Potency result is “inactive”.
For `CC(C)(C)C1CCN(C(=O)n2ncc(C(O)(c3ccccc3)c3ccccc3)n2)CC1`, the Potency result is “inactive”.
With `COc1c2c(c(C)c3c1C(=O)OC3)O[C@@]1(C)C[C@@H](O)[C@]34O[C@](OC)(CC[C@]3(C)[C@H]1C2)OC4(C)C`, the Potency result was “inactive”.
Under `O[C@@](Cc1ncc(CC2(C(F)(F)F)CC2)[nH]1)(c1ccc(-n2cccn2)cc1)C(F)(F)F` stands “inactive”; under `C=CC/C=C\C/C=C\CCCCCCCc1cccc(O)c1C(=O)O`, “inactive”.
Consider `O=S(=O)(O)c1ccc(Nc2ncnc3c2ncn3[C@@H]2O[C@H](CO)[C@@H](O)[C@H]2O)cc1`, for which the Potency entry was “inactive”.
In the case of `COc1cc2ncnc(Nc3ccc(O)cc3)c2cc1OC` it was “inactive”.
Take `CC/C=C\CCO[C@@H]1O[C@H](CO[C@@H]2OC[C@H](O)[C@H](O)[C@H]2O)[C@@H](O)[C@H](O)[C@H]1O`: the Potency entry was “inactive”.
Consider `Cc1ccnn1-c1ccc(C(=O)N2CCN(S(=O)(=O)c3ccc(Cl)c(C(F)(F)F)c3)CC2)cc1`, for which the Potency result is “inactive”.
